According to PubChem BioAssay AID485317 (Broad Institute, 2010):
Out of some 290,000 compounds screened, about 11,000 (3.8%) were called active. The list comes from a sample in which actives are over-represented; it also holds similar structures and randomly drawn compounds. Unmarked numbers belong to inactive results.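 Rule for the calls: active = mean replicate inhibition above about 79%, with every replicate also reaching it (limit read from the data); inconclusive = only one of the two criteria met; inactive = mean below limit and not every replicate reaching it.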

Each molecule was assayed against FAD-linked sulfhydryl oxidase ALR (Homo sapiens) (UniProt P55789) (assay: inhibitors of human ALR sulfhydryl oxidase, primary screen, biochemical, H2O2 detection, HRP-luminol luminescence, single point (AID 485317)). Conditions: purified ALR, DTT oxidation, stronger effect = higher value, concentration not given here.
Chain of FAD-linked sulfhydryl oxidase ALR (Homo sapiens) (P55789 whole entry, looked up): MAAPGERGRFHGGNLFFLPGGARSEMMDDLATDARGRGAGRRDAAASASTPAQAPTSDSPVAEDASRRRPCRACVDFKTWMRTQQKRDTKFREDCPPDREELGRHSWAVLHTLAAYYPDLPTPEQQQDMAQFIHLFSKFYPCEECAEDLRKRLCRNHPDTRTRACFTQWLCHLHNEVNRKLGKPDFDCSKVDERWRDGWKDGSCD
Cc1nn(Cc2ccccc2)c(C)c1C(=O)NCCCN1CCCC1=O was tested, and the inhibition was -2.84%.
With Cc1ccc(NC(=O)COc2coc(CN3CCc4ccccc4C3)cc2=O)cc1Cl the inhibition was -8.1%.
For Cc1ccc(S(=O)(=O)NCCC(=O)NC2CCN(Cc3ccccc3)CC2)cc1, the inhibition was 6.19%.
In the case of O=c1oc2ccc(C#CC3(O)CCCCC3)cc2cc1-n1cc(-c2ccsc2)nn1, the inhibition is reported as -6.77%.
Cc1csc(NC(=O)c2ccc(C)s2)n1 gave an inhibition of 27.4%.
Work on S=c1[nH]nc(COc2ccccc2)n1-c1ccccc1 yielded an inhibition of 31.7%.
Cc1c(NC(=O)C(C)OC(=O)c2c3c(nc4ccccc24)CCC(C)C3)c(=O)n(-c2ccccc2)n1C (centres undefined) was tested, and the inhibition was 18%.
Molecule COc1ccccc1NC(=O)/C=C/C(=O)O has an inhibition of -9.66%.
Molecule Brc1ccc(CN2CC[C@H]3C=CCc4cccc(c43)C2)cc1 has an inhibition of -17.1%.
With CC1(C)CC(=O)c2ccc(O)cc2O1 the inhibition was 0.168%.
Work on CN(C(=O)c1cccc(NC(=O)C2CCN(C(=O)OC(C)(C)C)CC2)c1)C1CCC1 yielded an inhibition of 4.19%.
COc1ccccc1OCC(=O)OCc1cc(-c2ccco2)on1 showed an inhibition of -3.11%.
With Cc1ccc(NC(=O)CSc2sc3c(O)cc(=O)[nH]c3c2C#N)cc1C the inhibition was 98.4% (active).
COc1ccccc1CN1CC(C(=O)NCCc2cn[nH]c2)CCC1=O (centres undefined) showed an inhibition of -0.59%.
With C=C(C)CNC(=S)/N=c1\scc(C)n1CC the inhibition was 18%.
Work on COC(=O)CN1C(=O)C(O)=C(C(C)=O)C1c1ccc([N+](=O)[O-])cc1 (centres undefined) yielded an inhibition of -8.67%.
Work on O=C(CSCc1ccccc1)Nc1ccccc1 yielded an inhibition of -3.32%.
COc1ccc(S(=O)(=O)N(C)C[C@H]2Oc3c(NC(=O)Nc4ccc5c(c4)OCO5)cccc3C(=O)N([C@H](C)CO)C[C@@H]2C)cc1 showed an inhibition of -7.29%.
Work on Clc1ccc(CN2CCN(/N=C/c3cccnc3)CC2)cc1 yielded an inhibition of 14.2%.
Molecule O=C(c1cc(-c2ccc(Cl)s2)nc2ccccc12)N1CCOCC1 has an inhibition of -1.66%.
Cn1c(SCC(=O)N2CCCCC2)nc2c(c1=O)SCC2 was tested, and the inhibition was -0.76%.
CN(Cc1ccccc1)C(=O)COC(=O)/C=C/c1ccc2c(c1)OCO2 showed an inhibition of 0.927%.
With O=C(Cc1ccc(Br)cc1)NCCc1ccccc1 the inhibition was -8.61%.
In the case of COc1ccccc1NC(=O)CCN1CCN(c2ccc(Cl)cc2)CC1, the inhibition is reported as 89.1% (active).
For Cc1c(C)c(C)c(S(=O)(=O)NCCc2ccccn2)c(C)c1C, the inhibition was 3.53%.
In the case of CC1(C)O[C@@H]2CC3C4C[C@H](F)C5=CC(=O)C=CC5(C)C4C(O)CC3(C)[C@]2(C(=O)CO)O1 (some centres undefined), the inhibition is reported as -6.73%.
For CCn1c(SCc2ccccc2)nc2c(c1=O)SCC2, the inhibition was 90.4% (active).
Cc1ccc(C)c2c1cc(C)c1nnc(SCC(=O)Nc3cccc(C(=O)O)c3)n12 showed an inhibition of 3.23%.
Cc1cc(C)cc(NC(=O)C2CCCN2S(=O)(=O)c2cccc3cccnc23)c1 (centres undefined) gave an inhibition of -0.666%.
With CCC(=O)N1CCc2cc(S(=O)(=O)CCC(=O)N3CCN(c4ccccc4F)CC3)ccc21 the inhibition was 5.15%.
COc1cccc(NC(=O)CSc2nccn(-c3ccc4c(c3)OCCO4)c2=O)c1 was tested, and the inhibition was 98.6% (active).
COc1cccc(CNC(=O)CN2C(=O)NC(Cc3ccccc3)(c3ccccc3)C2=O)c1 (centres undefined) showed an inhibition of -2.85%.
In the case of Cc1nnc(SCc2cccc(Cl)c2)n(N)c1=O, the inhibition is reported as -0.251%.
CCc1nnc(NC(=O)CSc2nc3c(c(=O)n2-c2ccccc2OC)SCC3)s1 showed an inhibition of 1.36%.
With Cc1ccc(C(=O)NC(=S)NCc2cccnc2)cc1 the inhibition was 24.9%.
COc1ccc(-c2cnc(SCCNC(=O)c3ccc4c(c3)OCO4)[nH]2)cc1 showed an inhibition of 14.2%.
In the case of O=C(CN1CCN(c2ccc(O)cc2)CC1)Nc1cc(S(=O)(=O)N2CCOCC2)ccc1Cl, the inhibition is reported as 94.9% (active).
COc1ccccc1C(=O)Nc1ccccc1C(=O)Nc1ccccc1 gave an inhibition of 4.88%.
In the case of COc1cccc(CNC(C)C(=O)Nc2ccc(S(=O)(=O)N3CCCC3)cc2)c1 (centres undefined), the inhibition is reported as -0.631%.
In the case of CCOC(=O)c1c(NC(=O)C(C)Sc2c[nH]c3ccccc23)sc2c1CCC2 (centres undefined), the inhibition is reported as 94.5% (active).
With Cc1nc(SCC(=O)c2ccccc2)c([N+](=O)[O-])[nH]1 the inhibition was 97.8% (active).
With O=C(NNC(=O)c1ccc(-n2cncn2)c([N+](=O)[O-])c1)c1ccccc1 the inhibition was -16.9%.
COc1ccccc1NC(=O)CSc1nc2sc3c(c2c(=O)n1-c1ccccc1)CCN(C)C3 was tested, and the inhibition was 99% (active).
Work on Cn1c(SCC(=O)N2CCOCC2)nnc1-c1ccc(NC(=O)c2ccccc2F)cc1 yielded an inhibition of -5.97%.
Work on O=C(COc1ccccc1)Nc1cc2c3c(c1)CC(=O)N3CCC2 yielded an inhibition of -6.99%.
Molecule CN(c1ccccc1)S(=O)(=O)c1ccc(C(=O)N2CCN(c3ccccc3Cl)CC2)cc1 has an inhibition of -8.17%.
For CCOC(=O)c1c(C)[nH]c(C(=O)OCC(=O)N2CCCC2=O)c1C, the inhibition was 1.73%.
Molecule COc1ccc(N2CCN(C(=O)COC(=O)c3cccc(S(=O)(=O)Nc4ccccc4OC)c3)CC2)cc1 has an inhibition of 1.72%.
Cc1nc2nc(SCC(=O)Nc3cccc(F)c3)[nH]c2cc1Br showed an inhibition of -13.2%.
For CCc1ccc(Nc2n[n+](-c3ccccc3)c(-c3cccc(Cl)c3Cl)s2)cc1, the inhibition was -4.3%.
In the case of COc1ccc(C(=O)NC(=S)NNC(=O)c2c(-c3ccccc3)noc2C)cc1, the inhibition is reported as 99.2% (active).
With CCc1sc(C(=O)N2CCN(CC(=O)Nc3cccc(F)c3)CC2)cc1C the inhibition was -6.06%.
In the case of O=C(CSc1nc2ccccc2c(=O)n1Cc1ccc(F)cc1)NCC1CCCO1 (centres undefined), the inhibition is reported as -7.08%.
For COC(=O)c1c(NC(=O)CCCC(=O)O)sc2c1CCCCC2, the inhibition was -5.42%.
O=C(O)C(c1ccccc1)N1C(=O)/C(=C\c2ccc(-c3cccc(Cl)c3)o2)SC1=S (centres undefined) was tested, and the inhibition was 98.2% (active).
CC(Oc1ccc(F)cc1)C(=O)Nc1cc(S(=O)(=O)N2CCOCC2)ccc1N1CCN(C)CC1 (centres undefined) was tested, and the inhibition was 24.9%.
Molecule N#Cc1cccc(OC(=O)c2ccc3c(=O)n4c(nc3c2)CCC4)c1 has an inhibition of 43.5%.
Molecule CCCCn1nc(C(=O)Nc2cccc(C(=O)NC3CC3)c2)c2ccccc2c1=O has an inhibition of -0.223%.
NC(=O)CSc1nnc(NC(=O)c2ccc3ccccc3c2)s1 was tested, and the inhibition was -2.49%.
O=C(CNC(=O)Cc1ccccc1)N=Nc1c(O)[nH]c2ccc(Br)cc12 gave an inhibition of 10.6%.
COc1ccc(S(=O)(=O)N(C)C[C@H]2Oc3ccc(NS(=O)(=O)c4cccs4)cc3CC(=O)N([C@H](C)CO)C[C@H]2C)cc1 was tested, and the inhibition was -0.0995%.
COc1cc2c(-c3ccc4c(c3)OCO4)c(-c3ccsc3)oc(=O)c2cc1OC showed an inhibition of 0.568%.
In the case of O=C(NCCc1ccc(F)cc1)c1ccc2nccnc2c1, the inhibition is reported as -6.27%.
COCCNC(=O)c1ccc(-n2c(SCc3cccnc3)nc3ccccc3c2=O)cc1 showed an inhibition of -2.07%.
Molecule CSc1ncccc1C(=O)Nc1ccc2c(c1)OCO2 has an inhibition of -7.77%.
COc1ccc(CNC(=O)C2(CC3CC(c4ccccc4)=NO3)CCN(C(=O)c3cccc(O)c3)CC2)cc1 (centres undefined) showed an inhibition of -2.44%.
In the case of COc1ccc(N2CCN(C(=O)/C(C#N)=C/c3ccccc3)CC2)cc1, the inhibition is reported as 33.6%.
COc1ccc(-c2ccc(CCC(=O)O)n2-c2ccc(O)cc2)cc1 was tested, and the inhibition was 95.3% (active).
Molecule Cc1ccc(N=Nc2c(C)[nH]n(-c3ccccc3)c2=O)cc1 has an inhibition of -12.7%.
CN(NS(=O)(=O)c1cccs1)c1ncc(C(F)(F)F)cc1Cl gave an inhibition of -1.63%.
CCCCn1c(N)c(N(CC(C)C)C(=O)c2cnc(C)cn2)c(=O)[nH]c1=O showed an inhibition of -2.15%.
Cc1n[nH]c(=O)c2c(NC(=O)CSc3ccccc3F)oc(C)c12 was tested, and the inhibition was 1.87%.
With O=C(C[n+]1ccccc1)N/N=C/c1ccc(O)cc1 the inhibition was 98.9% (active).
Work on COc1ccc(Cl)cc1NC(=O)CN(C)C(=O)c1cc(-c2cccs2)nn1-c1ccccc1 yielded an inhibition of 21.6%.
In the case of O=C(NCc1ccccc1)C1=C[C@@H](c2ccccc2)C[C@@H](OCCCCO)O1, the inhibition is reported as -16.2%.
Work on Cc1ccc(S(=O)(=O)N/N=C\c2cc3c(cc2[N+](=O)[O-])OCO3)cc1 yielded an inhibition of -3.17%.
For CCS(=O)(=O)N1Cc2ccccc2CC1C(=O)Nc1nc2ccc(F)cc2s1 (centres undefined), the inhibition was 97.9% (active).
CCc1ccc(NC(=O)CN2C(=O)CSC2=O)cc1 was tested, and the inhibition was 96% (active).
COC(=O)NNC1=CC(=O)CC(C)(C)C1 gave an inhibition of 5.45%.
Cc1nc2c(-c3ccc(F)cc3)c(C)nn2c(C)c1CCC(=O)N1CCN(c2ccccn2)CC1 gave an inhibition of -13.5%.
Work on CCCCNC(=O)C(=O)c1ccccc1NC(C)=O yielded an inhibition of -1.84%.
O=C(OCC(=O)N1CCCCCC1)c1ccc(Br)c(S(=O)(=O)N2CCOCC2)c1 was tested, and the inhibition was -8.29%.
With COC(=O)CNS(=O)(=O)c1ccc(OC)cc1 the inhibition was -8.89%.
In the case of Cc1ccc(O)c(CNc2nc3ccccc3n2C)c1, the inhibition is reported as 90.7% (active).
For COc1cccc(-c2nc(CS(=O)CC(=O)NCc3ccc(F)cc3)c(C)o2)c1 (centres undefined), the inhibition was 98.8% (active).
With Cc1ccc(F)cc1NC(=O)CSCc1c(C)noc1C the inhibition was 9.91%.
CC1CCN(C(=O)c2ccc(CSc3ccc(Cl)cc3)cc2)CC1 showed an inhibition of -6.8%.
With CNC(=O)CN1C(=O)c2ccccc2S1(=O)=O the inhibition was 96.2% (active).
In the case of COCCN(C(=O)COC(=O)Cc1cccc(OC)c1)c1c(N)n(Cc2ccccc2)c(=O)[nH]c1=O, the inhibition is reported as 3.3%.
In the case of Oc1ccc(/C=N/NC2=NCCCCC2)c(O)c1, the inhibition is reported as 81.4% (active).
CCn1c(CN2C(=O)CSc3ccccc32)n[nH]c1=S was tested, and the inhibition was 91.7% (active).
Molecule Cc1ccc(S(=O)(=O)Nc2nc(CN3CCOCC3)nc3sc(C)c(C)c23)cc1 has an inhibition of -1.38%.
For Cc1ccc(C(=O)Oc2coc(CSc3nnc(NC(=O)c4cccs4)s3)cc2=O)cc1C, the inhibition was 0.72%.
C=CCC[C@H](Cc1ccc(F)cc1)C(=O)OC[C@@H](Cc1c[nH]c2ccccc12)NC(=O)[C@H](CC=C)CC(=O)N[C@H](CO)Cc1ccccc1 showed an inhibition of 1.04%.
